From PubChem BioAssay
Rows were chosen to be rich in hits. Some 1.6% of all compounds tested hit in one or more screens of this group.
KCNQ2 inh = rat KCNQ2 potassium channel inhibitors, primary screen, cell-based, CHO-K1, FluxOR thallium flux, B-score; hit rate 1.1% among 310,000; 20 min; stronger effect = lower value; AID 2156, 2009; B-score at 10 µM; Potassium voltage-gated channel subfamily KQT member 2 (Rattus norvegicus), O88943;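 active = fluorescence ratio B-score at most minus 3 library SDs, with starting brightness B-score within 2 library SDs, cut at about -5.5 in these data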
KCNQ2 pot = potentiators of rat KCNQ2 potassium channel; Potassium voltage-gated channel subfamily KQT member 2 (Rattus norvegicus), O88943; CHO-K1 KCNQ2, FluxOR thallium flux fluorescence; stronger effect = higher value; B-score at 10 µM; hit rate 0.54% among 310,000; AID 2239, 2010;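 active = fluorescence ratio B-score at least 3 SD of library B-scores, with initial fluorescence B-score within 3 of them, cut at about 5.3 in these data; same plate scores as AID 2156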;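 note: B-score of peak minus minimum over baseline fluorescence ratio after K+ and Tl+ stimulus; positive B-score means potentiation of KCNQ2 with more thallium influx and brighter signal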
Kir21 conf inh = mouse Kir2.1 channel blockers, retest, confirmation, cell-based, FluxOR thallium flux, duplicate | shares compounds with KCNQ2 pot | Kir2.1-expressing cells, FluxOR thallium flux fluorescence; stronger effect = lower value | Tl flux remaining, % of negative control (stronger effect = lower value), % at 10 µM | hit rate 41% among 2,300;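 active = Primary-screen hit whose thallium flux fell at least 3 control SD below untreated wells in both duplicates, with normal baseline fluorescence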;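 note: 0% = blank wells without stimulus and 100% = stimulated no-compound controls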
Target sequence (P35561 whole entry, looked up): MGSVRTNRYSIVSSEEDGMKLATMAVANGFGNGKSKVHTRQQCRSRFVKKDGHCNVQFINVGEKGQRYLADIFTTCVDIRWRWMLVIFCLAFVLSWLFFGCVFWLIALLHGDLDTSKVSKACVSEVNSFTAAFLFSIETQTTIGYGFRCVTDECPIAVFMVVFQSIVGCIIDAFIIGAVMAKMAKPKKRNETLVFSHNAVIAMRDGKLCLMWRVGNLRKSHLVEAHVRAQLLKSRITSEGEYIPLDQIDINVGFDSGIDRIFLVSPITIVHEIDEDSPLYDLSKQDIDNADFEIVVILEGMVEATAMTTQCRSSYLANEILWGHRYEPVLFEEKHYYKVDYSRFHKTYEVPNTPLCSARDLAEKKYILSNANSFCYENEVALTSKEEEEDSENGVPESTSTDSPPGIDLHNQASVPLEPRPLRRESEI
HEK293 ctr = alters thallium flux in parental HEK293 cells, Kir2.1 counter-screen. shares compounds with KCNQ2 pot. FluxOR thallium flux fluorescence; 0% = unstimulated blank wells. FluxOR signal as % of negative control (100 = no effect), % at 10 µM. hit rate 19% among 2,300;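 active = dye signal at least 3 control SD above or below untreated wells in both duplicates, raw fluorescence within 3, either direction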;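 note: percent is based on the flux ratio of peak minus minimum fluorescence over baseline F0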
CHO-K1 ctr = nonspecific thallium flux increase in parental CHO-K1, confirmation, counter-screen for KCNQ2 potentiator project, cell-based, FluxOR thallium flux, duplicate; shares compounds with KCNQ2 pot; parental CHO-K1 cells, FluxOR thallium flux fluorescence; zero = vehicle mean+3SD, 100% = vehicle-minus-blank window; activity increase over 3SD of controls, % at 10 µM; hit rate 43% among 1,200;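 active = signal rise of at least 3 SD above the untreated control mean, in both duplicate wells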;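 note: counter screen of KCNQ2 potentiator hits so any rise reflects channel-independent effects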
KCNQ1 pot spec = human KCNQ1 channel potentiation off-target, confirmation, selectivity assay for KCNQ2 potentiator project, cell-based, CHO, FluxOR thallium flux. shares compounds with KCNQ2 pot. CHO KCNQ1 stable, FluxOR thallium flux fluorescence; beyond 3SD, as % of vehicle-control signal. activation over 3SD threshold, % at 10 µM. hit rate 28% among 1,200;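 active = fluorescence ratio rise of at least 3 SD of vehicle wells above their mean, in both replicate wells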;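 note: 0% = vehicle mean plus 3 SD and 100% = vehicle minus unstimulated blank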
KCNQ2 pot conf = rat KCNQ2 channel potentiators, confirmation, cell-based, CHO, FluxOR thallium flux, duplicate. shares compounds with KCNQ2 pot. CHO-KCNQ2 cells, FluxOR thallium flux fluorescence. potentiation, less the hit threshold, % at 10 µM. hit rate 68% among 1,200;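 active = fluorescence ratio rising 3 SD or more over the vehicle control mean in both replicates, plus primary screen hit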;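 note: peak minus minimum thallium fluorescence divided by baseline after K/Tl stimulus; 0% = vehicle mean plus 3 SD and 100% = vehicle minus unstimulated blank difference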
Kir2-1 sel = mouse Kir2.1 channel activation off-target, confirmation, selectivity assay for KCNQ2 potentiator project, cell-based, HEK293, FluxOR thallium flux; shares compounds with KCNQ2 pot; HEK293 Kir2.1, FluxOR thallium flux fluorescence; activity over 3SD threshold, % at 10 µM; hit rate 2% among 1,200;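 active = fluorescence ratio rise of at least 3 SD above the vehicle-control mean, seen in both replicates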;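 note: 0% = vehicle mean plus 3 SD and 100% = vehicle minus no-stimulus blank window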
KCNQ2 W236L pot = potentiators of retigabine-insensitive KCNQ2 W236L, mechanism study for KCNQ2 potentiator project, cell-based, rat KCNQ2 W236L, CHO, automated patch clamp; hit rate 10% among 940; AID 2558, 2010; shares compounds with KCNQ2 pot; automated patch clamp current; current increase over 3SD of negative controls (%), stronger effect = higher value, % at 25 µM;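 active = current increase at least 3 SD of the untreated controls above them in both duplicate recordings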
* marks the source's active call; other numbers are inactive results; i = inactive; x = no result given.

SMILES	KCNQ2 inh	KCNQ2 pot	Kir21 conf inh	HEK293 ctr	others
O=c1c2cc(Br)ccc2nc(-c2ccccc2)n1O	i	7.8*	i	426%*	CHO-K1 ctr=-16;KCNQ1 pot spec=-16;KCNQ2 pot conf=50*;Kir2-1 sel=-9;KCNQ2 W236L pot=i
Cc1ccc(CNC(=O)CNC(=O)c2ccc(Br)o2)cc1	i	0.81	x	x
O=[N+]([O-])c1ccc(Nc2ccc(Cl)cc2)nc1	i	14*	i	i	CHO-K1 ctr=-1;KCNQ1 pot spec=-21;KCNQ2 pot conf=18*;Kir2-1 sel=-23;KCNQ2 W236L pot=i
COc1ccccc1C(c1nnnn1CCc1ccccc1)N1CCN(c2ccccc2)CC1 (centres undefined)	i	x	x	x
COc1ccc(NC(=O)/C(Cl)=C(/Cl)S(=O)Cc2ccccc2)cn1 (centres undefined)	i	12*	i	64%*	CHO-K1 ctr=0.3*;KCNQ1 pot spec=-15;KCNQ2 pot conf=12*;Kir2-1 sel=-45;KCNQ2 W236L pot=3.2%*
COc1ccc2oc(C(=O)OCC(=O)N3CCC(C)CC3)c(C)c2c1	i	4.6	x	x
CC(C)(C)OC(=O)N1CCC[C@H]1c1nnc(SC/C=C/c2ccccc2)o1	i	x	x	x
O=C(CCCOc1ccc(Cl)cc1Cl)NN1CCOCC1	i	2.4	x	x
COC(=O)c1cn(NC(=O)Cc2ccccc2OC)c(=O)c2ccccc12	i	x	x	x
CCCCCc1cc(O)c2c(C)cc(=O)oc2c1	i	0.22	x	x
CCCC(=O)OCCNc1cc(Sc2nccn2C)c2nonc2c1[N+](=O)[O-]	i	x	70%*	i
Cc1cccc(N(CC(=O)NC2CCCCC2)C(=O)CCCC(=O)Nc2ccccn2)c1C	i	1.4	x	x
CC1(CCBr)C(=O)N(c2ccccc2)c2ccccc21 (centres undefined)	i	x	x	x
COCCn1c(SCC(=O)Nc2nc(C)c(Cl)cc2Cl)nc2ccccc21	i	0.7	62%*	i
CCOc1cc(CNCCN2CCOCC2)ccc1OCc1ccccc1Cl	i	x	x	x
O=C(/C=C/c1ccc(OCc2ccccc2)c(OCc2ccccc2)c1)c1cccnc1	i	x	x	x
O=C(O)CCC(=O)NCCc1cccc(Cl)c1	i	x	x	x
O=C(/C=C/c1cccs1)NCc1ccc2c(c1)OCO2	i	8.6*	i	i	CHO-K1 ctr=12*;KCNQ1 pot spec=-11;KCNQ2 pot conf=1.0*;Kir2-1 sel=-40;KCNQ2 W236L pot=i
CC(CCc1ccccc1)NC(=S)NC1CCCCC1 (centres undefined)	i	x	x	x
COc1ccc(CNC(=O)Cn2c(=O)n(CCC(=O)N3CCCCC3)c(=O)c3sccc32)cc1	i	0.74	x	x
CCCC[C@@H]1CNCCN1CC1(c2ccccc2)CC1	i	0.05	x	x
Cc1cc(N(C)Cc2ccccc2)nc2cc(O)ccc12	i	0.53	x	x
CN(C)c1ccc(NC(=O)CN2C(=O)CC(c3ccccc3)=Nc3ccccc32)cc1	i	1.9	x	x
CCCCn1c(-c2ccccc2)cnc1SCC(=O)NCCc1ccc(OC)c(OC)c1	i	x	56%*	i
c1ccc(CNc2ncnc3nc[nH]c23)cc1	i	1.4	x	x
SMILES	KCNQ2 inh	KCNQ2 pot	Kir21 conf inh	HEK293 ctr	others
Cc1cc(C)c(NC(=O)C2CC3CCC2C3)c(C)c1 (centres undefined)	i	28*	i	i	CHO-K1 ctr=-6;KCNQ1 pot spec=-12;KCNQ2 pot conf=112*;Kir2-1 sel=-21;KCNQ2 W236L pot=i
COc1ccc(Cc2noc(CN3CCN(Cc4cccc(Cl)c4)CC3)n2)cc1OC	i	7.2*	i	i	CHO-K1 ctr=43*;KCNQ1 pot spec=-16;KCNQ2 pot conf=-26;Kir2-1 sel=-14
CC(C)(C)OC(=O)N1CCC[C@H]1c1nnc(SCc2ccc(Cl)cc2)o1	i	x	52%*	68%*
Cn1c(CNC(=O)c2ccc(F)cc2)cc2ccccc21	i	6.5*	i	i	CHO-K1 ctr=0;KCNQ1 pot spec=78*;KCNQ2 pot conf=0;Kir2-1 sel=-27;KCNQ2 W236L pot=i
O=c1[nH]cnc2scc(-c3ccsc3)c12	i	2.3	x	x
COc1ccc(CCNC(=O)CN2C(=O)COc3ccc(S(=O)(=O)N4CCCC4)cc32)c(OC)c1	i	0.46	x	x
Cc1ccc(-c2nnn(C/C(N)=N/O)n2)cc1	i	0.26	x	x
O=C1CCCN1c1nccs1	i	0.51	x	x
NC(=O)C1CCN(Cc2cccc(OCc3ccccc3)c2)CC1	i	0.01	x	x
COc1cc(C(=O)NCc2ccc3c(c2)OCO3)c([N+](=O)[O-])cc1OC	i	x	x	x
Cc1ccccc1N1CCN(C2CCCN(C(=O)c3cn4cccc(C)c4n3)C2)CC1 (centres undefined)	i	x	x	x
CCCCc1cc(O)c(CCCC)c(O)c1	i	8.7*	x	x	CHO-K1 ctr=-16;KCNQ1 pot spec=-15;KCNQ2 pot conf=38*;Kir2-1 sel=-55;KCNQ2 W236L pot=i
N#C/C(=C\c1ccccc1)C(=O)OCC(=O)N1CCCC1	i	x	x	x
CN(Cc1c(C(=O)N/N=C/c2cc(F)ccc2F)nnn1-c1nonc1N)C1CCCCC1	i	2.5	x	x
CCN(c1ccccc1)S(=O)(=O)c1ccc(NC(=O)c2nc(S(C)(=O)=O)ncc2Cl)cc1	i	9*	i	74%*	CHO-K1 ctr=-11;KCNQ1 pot spec=-59;KCNQ2 pot conf=-3;Kir2-1 sel=-54;KCNQ2 W236L pot=i
O=C(CCN1CCCC1)c1cccs1	i	x	x	x
C=CCN(CC=C)C(=S)NC(=O)/C=C/c1ccccc1	i	0.7	x	x
Cc1ccc(-c2noc(CN(C(=O)C(c3ccccc3)c3ccccc3)C(C)C)n2)cc1	i	x	x	x
CC(=O)C1=C(C)NC(SCC(=O)c2ccc(Cl)cc2Cl)=C(C#N)C1c1ccco1 (centres undefined)	i	1.4	x	x
CC1CCCN(C(=O)C2CCN(S(=O)(=O)c3cccc4cccnc34)CC2)C1 (centres undefined)	i	0.62	x	x
Cc1ccc(C)c2c(N)c3c(nc12)CCCCC3 (tested in a mixture with another compound)	i	x	x	x
